Reference: PubChem BioAssay (NCATS)
Records with an inconclusive call do not appear. Entries that show only a call come without a potency. A number with no mark means an inactive call. Activity calls are given as the source filed them. Calls follow the shape of the dose curve; as a rule, active = well fitted cell-killing curve with a large enough effect; inconclusive = small, poorly fitted or top-dose-only effect, or effect the other way; inactive = no such curve, though single readings can be large or run the other way.

Legend:
[1] = Viability qHTS for spleen associated tyrosine kinase inhibitor (SYKi) naive MV4-11 cells (AID 1963823); details: MV4-11 AML viability, CellTiter-Glo luminescence, 72 h; series mostly up to 45 µM; also: nearly all actives have a fitted effect of over 40% in size
Method in brief: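 CellTiter-Glo luminescence, 10 min room-temperature incubation, gave viability. Cells: naive MV4-11 (500/well), treated 72 hr at 37 C, 5% CO2.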

[2] = Viability qHTS for spleen associated tyrosine kinase inhibitor (SYKi) drug resistant MV4-11 cells (AID 1963824); details: SYKi-resistant MV4-11 viability, CellTiter-Glo, 72 h; series mostly up to 45 µM; also: nearly all actives have a fitted effect of over 35% in size
Method in brief: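 CellTiter-Glo luminescence, read 10 min after reagent addition, reports viability after a 72 hr compound exposure. Cells are an MV4-11 line made resistant to SYK inhibition, seeded at 500 per well onto compound-containing plates.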
Potency is read from the fitted curve at half-maximal effect.

With `CN1CCN(C2Cc3ccccc3Sc3ccc(Cl)cc32)CC1` (configuration not stated) the Potency [1] was 3350 nM (active) and the Potency [2] was 3350 nM (active).

For `COc1cnc(-n2cnc(C)n2)c2[nH]cc(C(=O)C(=O)N3CCN(C(=O)c4ccccc4)CC3)c12`, the Potency [1] was “inactive” and the Potency [2] was “inactive”.

In the case of `Cc1nc(CNc2ncnc3ccc(-c4ccc5c(c4)OCO5)cc23)cs1`, the Potency [1] is reported as 14600 nM (active) and the Potency [2] is reported as 23100 nM (active).

For `CC[C@]1(O)CC2CN(CCc3c([nH]c4ccccc34)[C@@](C(=O)OC)(c3cc4c(cc3OC)N(C=O)[C@H]3[C@@](O)(C(=O)OC)[C@H](OC(C)=O)[C@]5(CC)C=CCN6CC[C@]43[C@@H]65)C2)C1` (some centres not stated), the Potency [1] was 80.5 nM (active) and the Potency [2] was 50.8 nM (active).

In the case of `CC(O)/C=C/C1(O)C(C)C(O[C@@H]2O[C@H](CO)[C@@H](O)[C@H](O)[C@H]2O)C(O)CC1(C)C` (some centres not stated), the Potency [1] is reported as “inactive” and the Potency [2] is reported as “inactive”.

In the case of `CC(O)(CC(=O)O)CC(=O)OCc1ccc(O[C@@H]2O[C@H](CO)[C@@H](O)[C@H](O)[C@H]2O)cc1` (some centres not stated), the Potency [1] is reported as “inactive” and the Potency [2] is reported as “inactive”.

`CC1OC(O[C@@H]2[C@@H](O)[C@H](OC(=O)[C@]34CCC(C)(C)C[C@H]3C3=CCC5[C@@]6(C)CC[C@H](O[C@@H]7O[C@H](C(=O)O)[C@@H](O)[C@H](O[C@@H]8OC[C@@H](O)[C@H](O)[C@H]8O)[C@H]7O[C@@H]7O[C@H](CO)[C@H](O)[C@H](O)[C@H]7O)[C@@](C)(C=O)C6CC[C@@]5(C)[C@]3(C)C[C@H]4O)O[C@H](C)[C@@H]2OC2OC(C)C(OC3OCC(O)C(O)C3O)C(O)C2O)C(O)C(O)C1O` (some centres not stated) gave a viability (% of control) [1] of 94.8% [at 9.25 µM] and a viability, % of control [2] of 106% [at 9.25 µM].

In the case of `CC(C)=CCC/C(C)=C/Cc1ccc(O)c(C2OC(=O)c3cc(C(=O)O)cc(O)c32)c1O` (configuration not stated), the Potency [1] is reported as “inactive” and the Potency [2] is reported as “inactive”.

In the case of `C=C1C(O)CC2C(C(=O)O)=COC(O[C@@H]3O[C@H](COC(=O)c4ccc(O)cc4)[C@@H](O)[C@H](O)[C@H]3O)C12` (some centres not stated), the Potency [1] is reported as “inactive” and the Potency [2] is reported as “inactive”.

In the case of `CC/C=C\CCO[C@@H]1O[C@H](CO[C@@H]2OC[C@H](O)[C@H](O)[C@H]2O)[C@@H](O)[C@H](O)[C@H]1O`, the Potency [1] is reported as “inactive” and the Potency [2] is reported as “inactive”.

In the case of `Cc1cc(Nc2nn(-c3ccccc3)c(=O)c3ccccc23)n[nH]1`, the Potency [1] is reported as 146 nM (active) and the Potency [2] is reported as 461 nM (active).

In the case of `CC(C)=CCC[C@](C)(O)[C@H]1CC[C@]2(C)[C@@H]1[C@H](O)CC1[C@@]3(C)CC[C@H](O)C(C)(C)[C@@H]3[C@@H](O[C@@H]3O[C@H](CO)[C@@H](O)[C@H](O)[C@H]3O[C@@H]3O[C@H](CO)[C@@H](O)[C@H](O)[C@H]3O)C[C@]12C` (some centres not stated), the Potency [1] is reported as “inactive” and the Potency [2] is reported as “inactive”.

With `CC(=O)O[C@H]1CC(C)(C)CC2[C@@]13[C@H](O)C[C@]1(C)[C@@]2(CCC2[C@@]4(C)CC[C@H](O[C@@H]5OC[C@H](O[C@@H]6O[C@H](CO)[C@@H](O)[C@H](O)[C@H]6O[C@@H]6OC[C@@H](O)[C@H](O)[C@H]6O)[C@H](O)[C@H]5O[C@@H]5O[C@H](CO)[C@@H](O)[C@H](O)[C@H]5O)C(C)(C)C4CC[C@]21C)O[C@@H]3O` (some centres not stated) the Potency [1] was 873 nM (active) and the Potency [2] was 778 nM (active).

With `O=C(NCCN1CCOCC1)c1cc2c(Oc3ccc(NC(=O)C4(C(=O)Nc5ccc(F)cc5)CC4)cc3)ccnc2[nH]1` the Potency [1] was 25.9 nM (active) and the Potency [2] was 41.1 nM (active).

For `N#C/C(=C1/Nc2ccccc2S1)c1ccnc(OCc2ccc(CN3CCOCC3)cc2)n1`, the Potency [1] was 10500 nM (active) and the Potency [2] was 8330 nM (active).

For `CC(C)[C@@](O)(c1ccc2cc(OC(F)F)c(OC(F)F)cc2c1)c1cn[nH]n1`, the Potency [1] was 18400 nM (active) and the Potency [2] was 20600 nM (active).

For `O=C(Nc1nc2cc(C(F)(F)F)cc(NC3CC3)n2n1)c1cccnc1`, the Potency [1] was 3660 nM (active) and the Potency [2] was 2590 nM (active).

For `C=C(C(=O)O)C1CCC2(C)CCCC(C)(O)C2C1` (configuration not stated), the Potency [1] was “inactive” and the Potency [2] was “inactive”.

In the case of `COc1cc(/C=C/C(=O)O)ccc1O[C@@H]1O[C@H](CO)[C@@H](O)[C@H](O)[C@H]1O[C@@H]1OC[C@](O)(CO)[C@H]1O`, the Potency [1] is reported as “inactive” and the Potency [2] is reported as “inactive”.

In the case of `CCC(C)C1NC(=O)C2CCCN2C(=O)C(C(C)C)NC(=O)c2ccccc2NC(=O)C(Cc2ccc(O)cc2)NC(=O)C(C)NC(=O)C(C(C)O)NC1=O` (configuration not stated), the Potency [1] is reported as “inactive” and the Potency [2] is reported as “inactive”.

With `CC1CCC2(OC1)OC1CC3C4CC=C5CC(O)CC(O[C@@H]6OC[C@@H](O)[C@H](O)[C@H]6O)C5(C)C4CCC3(C)C1(O)C2C` (some centres not stated) the Potency [1] was “inactive” and the Potency [2] was “inactive”.
